For 8 molecules, Potency and outcome results are on record in PubChem BioAssay (Tox21).

Unmarked numbers belong to inactive results. Inconclusive results are not listed. Active and inactive are the calls of the source. Unless noted, calls come from the whole dose curve; as a rule, active = well fitted curve in the direction sought with a large enough effect in the repeat runs; inconclusive = weak or mixed curves; inactive = no such curve, though single readings can be large; an effect the other way counts as inactive or inconclusive.

Assay [1] in a line: qHTS assay to identify small molecule antagonists of the estrogen receptor alpha (ER-alpha) signaling pathway using the BG1 cell line in the presence of 0.1 nM 17-beta-estradiol - cell viability counter screen (AID 1259241). Note: nearly all actives have a fitted effect of over 40% in size. A digest of the protocol:
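Viability in VM7Luc4E2 cells after 22 hr compound exposure under 0.1 nM 17beta-estradiol stimulation, by CellTiter-Fluor.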

Assay [2] can be described thus: qHTS assay to identify small molecule antagonists of the androgen receptor (AR) signaling pathway using the MDA cell line in the presence of 0.5 nM R1881 - cell viability counter screen (AID 1259242). Note: nearly all actives have a fitted effect of over 45% in size. A digest of the protocol:
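MDA-kb2 cells (human breast carcinoma, stably carrying MMTV-luciferase reporter) were exposed to compounds with 0.5 nM R1881 (final) for 16 hr at 37C, 0% CO2; viability then read as live-cell protease fluorescence (CellTiter-Fluor, 30 min) in the same wells.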

The target of assay [3] is Estrogen receptor (Homo sapiens) (UniProt P03372). The assay is described as follows: qHTS assay to identify small molecule antagonists of the estrogen receptor alpha (ER-alpha) signaling pathway using the BG1 cell line in the presence of 0.1 nM 17-beta-estradiol (AID 1259244). Note: nearly all actives have a fitted effect of over 50% in size. A digest of the protocol:
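VM7Luc4E2 cells (endogenous full-length ER-alpha, stable 4xERE-luciferase) were grown 5 days in phenol red-free medium with charcoal-stripped FBS, then exposed 22 h at 37C to compounds plus 0.1 nM (final) 17beta-estradiol; ONE-Glo luminescence read-out.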
Background: Quantitative high-throughput screening tests each substance at several concentrations.

Assay [4] in a line: qHTS assay to identify small molecule phospholipidosis (PLD) inducers (AID 1259344; active = well fitted curve in the direction sought with a large enough effect; an effect the other way counts as inactive or inconclusive). An outline of the steps: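 Quantitative HTS in HepG2: compound plus LipidTOX Red dye for 24 h, paraformaldehyde fixation with Hoechst 33342, widefield high-content imaging; amiodarone as positive and DMSO as negative control.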
Assay [5] is described as follows: qHTS assay to identify small molecule HDAC inhibitors (AID 1259364). Note: top concentration of the series differs between compounds; nearly all actives have a fitted effect of over 45% in size. An outline of the steps: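 Wild-type HCT-116 cells were plated overnight, exposed to compounds for 2 h at 37 °C, then given HDAC-Glo class I/II luminogenic reagent for 30 min at room temperature before luminescence was read.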
Assay [6] in a line: qHTS assay to identify small molecule HDAC inhibitors - cell viability counter screen (AID 1259365). Note: series mostly up to about 92 µM; nearly all actives have a fitted effect of over 50% in size. A digest of the protocol:
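Cytotoxicity was gauged in wild-type HCT-116 cells after a brief 2hr treatment with DMSO-dissolved compounds at 37C and 5% CO2, using CellTiter-Glo luminescence developed for 30min at room temperature.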

The nature of assay [7]: qHTS assay to identify small molecule agonists of the sonic hedgehog signaling (Shh) pathway - cell viability counter screen (AID 1259366). Note: nearly all actives have a fitted effect of over 50% in size. An outline of the steps:
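Stable Gli1-Luc NIH/3T3 clone, 2,000 cells/well. Compound exposure 24hr at 37C. Read-out: CellTiter-Fluor fluorescence.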

The nature of assay [8]: qHTS assay to identify small molecule antagonists of the sonic hedgehog signaling (Shh) pathway - cell viability counter screen (AID 1259367). Note: nearly all actives have a fitted effect of over 55% in size. An outline of the steps:
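Seed 3T3 Gli1-Luc cells at 2,000 per well; incubate 4 hr; add compound in DMSO, then conditioned medium; incubate at 37C with 5% CO2; add CellTiter-Fluor after 23 hr; read fluorescence 1 hr later.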

A short description of assay [9]: qHTS assay to identify small molecule agonists of the sonic hedgehog signaling (Shh) pathway (AID 1259368; calls by dose curve; note: series mostly up to about 92 µM; nearly all actives have a fitted effect of over 15% in size). An outline of the steps:
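NIH/3T3-derived 3T3Gli1-Luc cells carrying a stably integrated Gli1 response element–firefly luciferase reporter were plated, left 4 hr at 37 C, then given compounds in DMSO for 24 hr. Luminescence was read 30 min after adding luciferase reagent.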

Assay [10] in a line: qHTS assay to identify small molecule antagonists of the sonic hedgehog signaling (Shh) pathway (AID 1259369; calls by dose curve; note: nearly all actives have a fitted effect of over 45% in size; note: potency is the fitted concentration of half-maximal effect). A digest of the protocol: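 NIH/3T3-derived 3T3Gli1-Luc cells with stably integrated Gli1-Luc reporter were preincubated 4hr at 37 C, then given compounds in DMSO plus Shh conditioned medium and incubated 24hr. Firefly luciferase luminescence read after 30min reagent at room temperature.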

The target of assay [11] is Estrogen receptor beta (Homo sapiens) (UniProt Q92731). The assay is described as follows: qHTS assay to identify small molecule agonists of the estrogen receptor beta (ER-beta) signaling pathway (AID 1259377; active = well fitted activation curve with a large enough effect in the signal ratio in the repeat runs, not every such curve was filed as active; the % refers to the signal ratio). An outline of the steps: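 Measured by fluorescence intensity from a B/G FRET beta-lactamase substrate (2 h, room temperature) in ER-beta-UAS-bla HEK293T cells treated with DMSO-dissolved compounds for 16 hr at 37C and 5% CO2.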

The target is the same in assay [12]. As to the kind of experiment: qHTS assay to identify small molecule antagonists of the estrogen receptor beta (ER-beta) signaling pathway (AID 1259378; active = well fitted inhibition curve with a large enough effect in the signal ratio in the repeat runs, not every such curve was filed as active; the % refers to the signal ratio). A digest of the protocol:
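ER-beta-UAS-bla HEK293T cells in 2% charcoal-stripped FBS medium treated with compound plus 1nM final 17-beta-estradiol for 16 hr at 37C. Beta-lactamase reporter read by FRET substrate fluorescence after 2 hours at room temperature.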

A short description of assay [13]: qHTS assay to identify small molecule agonists of the androgen receptor (AR) signaling pathway in the presence of an antagonist - cell viability counter screen (AID 1259379). Note: series mostly up to about 92 µM; nearly all actives have a fitted effect of over 25% in size. A digest of the protocol:
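MDA-kb2 human breast carcinoma cells (stable MMTV-luciferase, AR/GR responsive) were seeded 3,000 cells/well, pre-incubated 5 hr at 37C without CO2, then given 3.0uM nilutamide and compounds at 15 concentrations for 16 hr. Viability was read by CellTiter-Fluor fluorescence.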

A short description of assay [14]: qHTS assay to identify small molecule agonists of the estrogen receptor beta (ER-beta) signaling pathway - cell viability counter screen (AID 1259380). Note: nearly all actives have a fitted effect of over 30% in size. Note: potency is the fitted concentration of half-maximal effect. A digest of the protocol: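 ER-beta-UAS-bla HEK293T cells in medium with 2% charcoal-stripped FBS were preincubated 6 hr at 37C, dosed with compound in DMSO for 16 hr, then after the bla read, CellTiter-Glo was added for 30 min at room temperature; luminescence recorded.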

Assay [15] is described as follows: qHTS assay to identify small molecule antagonists of the estrogen receptor beta (ER-beta) signaling pathway - cell viability counter screen (AID 1259382). Note: series mostly up to about 92 µM; nearly all actives have a fitted effect of over 55% in size. A digest of the protocol:
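ER-beta-UAS-bla HEK293T cells (2,000/well, 2% charcoal-stripped FBS) were pre-incubated 6 hr at 37C, then given compound plus 1nM final 17-beta-estradiol for 16 hr. Viability was read in the same wells by CellTiter-Glo luminescence after 30 min at room temperature.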

For assay [16], the target named is Estrogen receptor (Homo sapiens) (UniProt P03372). As to the kind of experiment: qHTS assay to identify small molecule agonists of the estrogen receptor alpha (ER-alpha) signaling pathway in the presence of an antagonist (AID 1259383; calls by dose curve; note: top concentration of the series differs between compounds; nearly all actives have a fitted effect of over 15% in size). A digest of the protocol:
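VM7Luc4E2 cells (endogenous full-length ER-alpha, 4×ERE-luciferase) were precultured 5 days in phenol red-free medium with 10% charcoal-stripped FBS, given 10.0nM ICI-182,780 (final), then treated with compounds at 15 concentrations for 22hr at 37C; luminescence read with ONE-Glo.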

The nature of assay [17]: qHTS assay to identify small molecule agonists or antagonists of the thyroid stimulating hormone receptor (TSHR) signaling pathway - wild type cell line counter screen (AID 1259384; calls by dose curve). A digest of the protocol: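 Wild-type Hek293 cells, 800/well, 18 h at 37C, then compound with Ro20-1724 for 30 min RT. cAMP by HTRF (cAMP-d2/anti-cAMP cryptate), 1 h RT, fluorescence read. 15 concentrations, triplicates.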

For assay [18], the target named is Thyrotropin receptor (Homo sapiens) (UniProt P16473). As to the kind of experiment: qHTS assay to identify small molecule antagonists of the thyroid stimulating hormone receptor (TSHR) signaling pathway (AID 1259385; calls by dose curve; note: nearly all actives have a fitted effect of over 20% in size). An outline of the steps:
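TSHR-HEK293 cells (800/well) plated 18 h, then compounds with Ro20-1724 and TSH at 1.5 ng/mL final, 30 min at room temperature. cAMP quantified by HTRF (cAMP-d2/anti-cAMP-cryptate, 1 h); 15 concentrations in triplicate.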

The target of assay [19] is Androgen receptor (Homo sapiens) (UniProt P10275). As to the kind of experiment: qHTS assay to identify small molecule antagonists of the androgen receptor (AR) signaling pathway using the MDA cell line in the presence of 0.5 nM R1881 (AID 1259243). Note: nearly all actives have a fitted effect of over 50% in size. An outline of the steps:
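MDA-kb2 human breast carcinoma cells carrying an MMTV-luciferase reporter (AR- and GR-responsive) were plated, rested 5 hr at 37C, dosed with compounds, then stimulated with 0.5 nM R1881 (final) for 16 hr; luminescence was read after ONE-Glo.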

Assay [20] has the same target. The assay is described as follows: qHTS assay to identify small molecule agonists of the androgen receptor (AR) signaling pathway in the presence of an antagonist (AID 1259381; calls by dose curve; note: nearly all actives have a fitted effect of over 15% in size). A digest of the protocol: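 MDA-kb2 human breast carcinoma cells carrying an MMTV-luciferase reporter (AR- and GR-responsive) were treated with compounds at 15 concentrations plus 3.0uM final nilutamide for 16hr at 37C without CO2; luminescence was read after ONE-Glo addition.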

Sequence of Estrogen receptor beta (Homo sapiens) (Q92731 whole entry, looked up): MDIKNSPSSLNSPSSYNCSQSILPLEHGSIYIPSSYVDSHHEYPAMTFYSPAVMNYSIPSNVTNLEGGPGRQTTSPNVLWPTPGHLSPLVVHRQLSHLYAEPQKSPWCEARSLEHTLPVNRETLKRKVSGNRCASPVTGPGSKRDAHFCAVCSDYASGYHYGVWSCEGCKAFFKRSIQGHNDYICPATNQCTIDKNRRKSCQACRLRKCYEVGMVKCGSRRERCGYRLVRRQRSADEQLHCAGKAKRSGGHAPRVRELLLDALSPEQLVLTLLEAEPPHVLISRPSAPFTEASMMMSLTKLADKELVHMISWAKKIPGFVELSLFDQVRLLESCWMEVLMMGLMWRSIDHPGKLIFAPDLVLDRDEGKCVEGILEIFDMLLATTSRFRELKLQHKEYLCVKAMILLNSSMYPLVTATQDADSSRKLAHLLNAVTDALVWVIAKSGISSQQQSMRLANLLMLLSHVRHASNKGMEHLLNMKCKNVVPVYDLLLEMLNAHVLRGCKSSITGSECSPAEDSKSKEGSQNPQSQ
Sequence of Androgen receptor (Homo sapiens) (P10275 whole entry, looked up): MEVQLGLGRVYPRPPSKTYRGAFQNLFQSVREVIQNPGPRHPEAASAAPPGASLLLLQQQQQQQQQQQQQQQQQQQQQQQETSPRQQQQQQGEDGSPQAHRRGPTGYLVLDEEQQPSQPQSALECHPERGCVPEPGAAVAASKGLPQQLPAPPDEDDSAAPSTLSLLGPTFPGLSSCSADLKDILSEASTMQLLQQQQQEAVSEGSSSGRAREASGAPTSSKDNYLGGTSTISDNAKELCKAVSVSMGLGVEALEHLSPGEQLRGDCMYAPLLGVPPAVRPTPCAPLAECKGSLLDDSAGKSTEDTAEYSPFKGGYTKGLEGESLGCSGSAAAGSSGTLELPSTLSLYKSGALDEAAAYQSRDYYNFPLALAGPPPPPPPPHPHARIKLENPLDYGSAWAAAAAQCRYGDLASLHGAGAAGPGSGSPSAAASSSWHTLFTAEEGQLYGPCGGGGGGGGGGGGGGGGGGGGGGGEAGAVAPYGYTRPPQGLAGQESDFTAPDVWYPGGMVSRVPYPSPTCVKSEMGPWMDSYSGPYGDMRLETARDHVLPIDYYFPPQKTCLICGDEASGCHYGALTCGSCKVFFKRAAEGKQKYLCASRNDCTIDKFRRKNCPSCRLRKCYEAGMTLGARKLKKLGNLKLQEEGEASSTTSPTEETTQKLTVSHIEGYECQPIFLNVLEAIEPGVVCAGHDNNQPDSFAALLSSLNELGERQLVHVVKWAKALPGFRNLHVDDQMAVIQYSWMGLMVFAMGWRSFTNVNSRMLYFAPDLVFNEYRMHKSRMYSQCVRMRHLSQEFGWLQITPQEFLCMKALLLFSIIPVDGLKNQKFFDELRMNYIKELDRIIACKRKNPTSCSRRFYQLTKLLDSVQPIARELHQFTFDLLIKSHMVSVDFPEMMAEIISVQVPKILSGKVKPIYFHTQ
Sequence of Thyrotropin receptor (Homo sapiens) (P16473 whole entry, looked up): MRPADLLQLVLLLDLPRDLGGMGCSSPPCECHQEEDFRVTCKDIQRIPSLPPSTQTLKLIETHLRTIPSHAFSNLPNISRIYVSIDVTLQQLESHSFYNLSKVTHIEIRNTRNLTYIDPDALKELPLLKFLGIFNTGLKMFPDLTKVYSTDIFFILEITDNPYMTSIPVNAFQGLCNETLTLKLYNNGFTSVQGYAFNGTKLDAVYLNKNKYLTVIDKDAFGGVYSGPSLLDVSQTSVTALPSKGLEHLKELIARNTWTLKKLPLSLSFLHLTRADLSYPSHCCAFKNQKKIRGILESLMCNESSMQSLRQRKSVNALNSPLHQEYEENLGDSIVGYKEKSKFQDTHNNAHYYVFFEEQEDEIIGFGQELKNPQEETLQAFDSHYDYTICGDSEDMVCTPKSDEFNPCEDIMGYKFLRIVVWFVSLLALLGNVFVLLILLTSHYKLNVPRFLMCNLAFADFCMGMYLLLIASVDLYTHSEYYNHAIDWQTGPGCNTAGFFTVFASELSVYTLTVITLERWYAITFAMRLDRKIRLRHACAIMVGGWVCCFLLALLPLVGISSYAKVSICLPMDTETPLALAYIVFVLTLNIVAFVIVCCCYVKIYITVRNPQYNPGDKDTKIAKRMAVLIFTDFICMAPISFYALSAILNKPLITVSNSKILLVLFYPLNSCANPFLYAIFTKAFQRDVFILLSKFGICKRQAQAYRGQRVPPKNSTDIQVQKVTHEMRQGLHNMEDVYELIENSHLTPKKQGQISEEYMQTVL
Sequence of Estrogen receptor (Homo sapiens) (P03372 whole entry, looked up): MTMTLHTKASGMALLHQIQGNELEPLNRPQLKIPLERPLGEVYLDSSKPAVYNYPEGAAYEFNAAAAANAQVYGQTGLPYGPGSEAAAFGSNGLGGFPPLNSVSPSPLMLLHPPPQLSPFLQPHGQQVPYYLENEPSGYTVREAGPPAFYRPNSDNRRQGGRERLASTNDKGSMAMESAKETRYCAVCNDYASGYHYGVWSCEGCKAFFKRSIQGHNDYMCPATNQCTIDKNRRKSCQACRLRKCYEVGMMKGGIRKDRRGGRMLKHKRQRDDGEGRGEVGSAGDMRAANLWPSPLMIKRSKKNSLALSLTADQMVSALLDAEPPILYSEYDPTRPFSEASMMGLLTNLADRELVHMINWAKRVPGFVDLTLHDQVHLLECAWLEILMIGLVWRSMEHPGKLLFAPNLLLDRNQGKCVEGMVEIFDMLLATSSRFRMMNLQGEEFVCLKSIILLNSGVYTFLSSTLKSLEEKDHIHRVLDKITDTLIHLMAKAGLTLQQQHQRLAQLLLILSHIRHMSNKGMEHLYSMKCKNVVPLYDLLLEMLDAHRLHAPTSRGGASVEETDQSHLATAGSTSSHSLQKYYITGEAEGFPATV

Consider `CCOCC(O)COc1ccc(NC(=O)CC[S+](C)C)cc1` (configuration not stated), for which the Potency entry in [1], in assay [2], in assay [3], in assay [4], in assay [5] and in assay [6] was “inactive” each time. Also, the Potency result in assay [7], in [8], in [10], in assay [11], in [12] and in [13] was “inactive” throughout. In addition, the Potency result in assay [14], in assay [15], in assay [16], in assay [17] and in assay [18] was “inactive” each time. Also, the molecule was classed as inactive in [9].

With `CC(=O)NO`, the Potency entry in [1], in assay [2], in assay [19], in assay [4], in assay [5] and in [6] was “inactive” in each case. For the same molecule, the Potency result in [7], in assay [8], in [10], in assay [11], in [13] and in assay [14] was “inactive” in each case. Further, the Potency entry in assay [15], in assay [17] and in assay [18] was “inactive” in each case. Moreover, the result in assay [9] was inactive.

As to `CCN(CC)CCNC(=O)c1cc(Br)c(N)cc1OC`, the Potency result in [1], in assay [2], in assay [3], in assay [4], in [5] and in assay [6] was “inactive” each time. The Potency result in assay [7], in assay [8], in assay [10], in [11], in [12] and in [14] was “inactive” each time. Besides, the Potency result in assay [15], in assay [16] and in [18] was “inactive” each time. For the same molecule, the molecule was classed as inactive in assay [9].

Consider `COc1ccc(-c2nc3ccc(C4=NNC(=O)CC4C)cc3[nH]2)cc1` (configuration not stated), for which the Potency result in assay [1], in [2], in assay [19], in assay [3], in assay [4] and in assay [7] was “inactive” in each case. Also, the Potency entry in assay [11], in assay [13], in assay [14], in assay [20], in [15] and in assay [16] was “inactive” each time. The Potency entry in assay [17] is “inactive”. In addition, the molecule was called inactive in assay [9]. For the same molecule, the Potency in assay [10] is 8.41 µM (active).

Consider `CNC(=O)CN(CCN(CCN(CC(=O)[O-])CC(=O)NC)CC(=O)[O-])CC(=O)[O-].O.[Gd+3]`, for which the Potency result in [1], in assay [2], in [3], in assay [4], in [5] and in assay [6] was “inactive” throughout. The Potency entry in [7], in assay [8], in assay [10], in [13], in [14] and in assay [15] was “inactive” each time. Also, in assay [16], the Potency entry was “inactive”. The molecule was called inactive in assay [9].

`CN1CCN(C(c2ccccc2)c2ccccc2)CC1`: the Potency result in [1], in assay [2], in assay [19], in assay [3], in assay [4] and in assay [5] was “inactive” in each case. The Potency result in assay [6], in assay [11], in assay [12], in assay [13], in assay [14] and in assay [20] was “inactive” in each case. In addition, the Potency entry in [15], in assay [16] and in [17] was “inactive” each time. Moreover, the molecule was classed as inactive in assay [9].

As to `CC(=O)OC[C@H]1O[C@@H](n2ncc(=O)[nH]c2=O)[C@H](OC(C)=O)[C@@H]1OC(C)=O`, the Potency result in assay [1], in [2], in [19], in assay [3], in assay [4] and in assay [5] was “inactive” in each case. Also, the Potency entry in [7], in [8], in assay [10], in [13], in assay [20] and in [16] was “inactive” each time. The Potency entry in assay [17] and in assay [18] was “inactive” in each case. The call in assay [9] was inactive. Moreover, the Potency in assay [14] is 1.33 µM (active).

As to `O=C1c2ccccc2S(=O)(=O)N1CCCCN1CCN(c2ncccn2)CC1`, the Potency entry in assay [1], in assay [2], in [3], in [4], in [5] and in assay [6] was “inactive” each time. For the same molecule, the Potency result in [7], in assay [8], in assay [10], in assay [13], in assay [14] and in assay [15] was “inactive” throughout. Besides, the Potency entry in [16], in assay [17] and in assay [18] was “inactive” throughout. The outcome in [9] was inactive.
